A selection: hits, their analogues and other compounds. The true share with any hit is near 12%.
BAZ2B block = BAZ2B (human) inhibition | Q9UIF8 | AlphaScreen BAZ2B-H3K14Ac peptide displacement | Potency, µM (series often up to 114 µM), usual class: inhibitors | 360,000 compounds, 4.4% hits | AID 504333; also: nearly all actives have a fitted effect of over 60% in size
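AlphaScreen luminescence quantifies BAZ2B engagement of H3K14Ac peptide; the protein and biotinylated peptide are both at 50 nM final, buffer PBS pH 7.4 with 0.01% Tween-20, all steps at room temperature.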
JMJD2A Tudor inh = blocks the human JMJD2A Tudor domain; AlphaScreen JMJD2A-Tudor / H3K4me3 peptide binding; Potency, µM (series often up to 114 µM), hits mostly inhibitors; 390,000 compounds, 4.4% hits; AID 504339; also: nearly all actives have a fitted effect of over 50% in size
HP1b chromo inh = inhibitors of HP1-beta chromodomain binding to methylated histone tails; Potency, µM (titrated, usually from 114 µM), most hits filed as inhibitors; AID 540317; 390,000 compounds, 0.56% hits; AlphaScreen HP1-beta / biotin-H3K9me3 peptide binding; also: nearly all actives have a fitted effect of over 70% in size
Target sequence (P83916 whole entry, looked up): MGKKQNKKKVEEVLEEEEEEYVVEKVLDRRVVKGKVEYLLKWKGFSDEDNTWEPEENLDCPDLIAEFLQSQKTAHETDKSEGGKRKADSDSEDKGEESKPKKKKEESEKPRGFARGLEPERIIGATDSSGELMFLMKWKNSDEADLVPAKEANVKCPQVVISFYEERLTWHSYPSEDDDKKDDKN
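Compound inhibition of the preformed complex between 50 nM HP1-beta and 50 nM biotinylated H3K9me3 peptide was read by AlphaScreen. Buffer was PBS pH 7.4 with 0.01% Tween-20. Incubations ran 30 min at room temperature, with 10 ug/mL donor/acceptor beads.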
TDP1 block = TDP1 (human) enzyme inhibition; recombinant TDP1, AlphaScreen DNA substrate cleavage; AID 485290; Potency, µM (doses to about 130 µM), usual class: inhibitors; 350,000 compounds, 0.28% hits; Q9NUW8; also: nearly all actives have a fitted effect of over 40% in size
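Steps: enzyme plus compound, 15 min RT; add biotin/phosphotyrosine-FITC oligonucleotide (15 nM final), react 5 min; add donor/acceptor beads (10 ug/ml final), 10 min; read AlphaScreen. Tdp1 at 1 nM final.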
G9a inh = blocks human histone lysine methyltransferase G9a; Q96KQ7; G9a H3K9 monomethylation, AlphaScreen, 2 h; Potency, µM (series often up to 102 µM), most hits filed as inhibitors; 350,000 compounds, 8.8% hits; also: nearly all actives have a fitted effect of over 75% in size
Target sequence (Q96KQ7 913-1193 limits assumed): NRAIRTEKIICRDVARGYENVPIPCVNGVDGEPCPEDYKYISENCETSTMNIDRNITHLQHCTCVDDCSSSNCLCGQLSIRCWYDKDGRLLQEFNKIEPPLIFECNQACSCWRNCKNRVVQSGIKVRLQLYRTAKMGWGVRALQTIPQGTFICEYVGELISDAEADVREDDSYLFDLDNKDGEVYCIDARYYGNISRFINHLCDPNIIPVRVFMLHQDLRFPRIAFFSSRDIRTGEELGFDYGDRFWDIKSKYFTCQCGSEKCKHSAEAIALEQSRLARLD
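Enzyme 20 nM + cpd, 15 min RT; add b-H3K9 pep 500 nM / SAM 20 uM; 2 h RT; anti-H3K9me1 Ab 0.5 ug/mL + SA donor / anti-rabbit acceptor beads 20 ug/mL each, 10 min; AlphaScreen read.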
Sfp PPTase inh = inhibitors of Bacillus subtilis Sfp phosphopantetheinyl transferase | Biochemical Sfp PPTase activity, qHTS | Potency, µM, hits mostly inhibitors | 310,000 compounds, 3.5% hits | AID 1490;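 also: the enzyme is Sfp with the accession as filed and its product quenches rhodamine fluorescence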
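Reaction rates are the 30-min fluorescence difference (ex 525, em 598 nm) in wells containing 15 nM Sfp, 5 uM rhodamine-CoA and 12.5 uM BHQ-2-YbbR at pH 7.6 with 10 mM MgCl2.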
Hits are given with their value; i = inactive; ? = inconclusive; nt = not tested or not shown; [ ] = dose if it differs, or a comment. Calls follow the shape of the dose curve; as a rule, active = well fitted curve in the direction sought with a large enough effect; inconclusive = small, poorly fitted or top-dose-only effect, or another doubt; inactive = no such curve, though single readings can be large; an effect the other way counts as inactive or inconclusive.

SMILES | BAZ2B block | JMJD2A Tudor inh | HP1b chromo inh | TDP1 block | G9a inh | Sfp PPTase inh
NCc1ccccc1 | i | i | i | i | i | i
Cc1ccc(S(=O)(=O)NCc2ccccc2)cc1C(=O)NC(C)c1ccc(S(N)(=O)=O)cc1 (stereo unspecified) | i | i | i | i | i | nt
CCOc1cc(C(=S)N2CCOCC2)ccc1OS(=O)(=O)c1ccccc1[N+](=O)[O-] | ? | i | i | i | 10µM | i
Cc1cc(OCC(=O)N(Cc2ccc(N(C)C)cc2)C2CCS(=O)(=O)C2)cc(C)c1Cl (stereo unspecified) | 10µM | 39.8µM | i | i | ? | nt
CCCC1=NN2C(=N)/C(=C\c3cc(C)n(-c4cc(C)cc(C)c4)c3C)C(=O)N=C2S1 | i | ? | i | i | i | 20µM
O=C(COc1ccc(Cl)cc1)Nc1nnc(C2=COCCO2)o1 | 20µM | 3.55µM | i | i | i | i
COc1ccccc1/C=C/CN1CCC(Oc2ccc(C(=O)N3CCCCC3)cc2)CC1 | ? | ? | i | i | nt | i
COCCCNCCOCCOc1ccc(Cl)cc1C(C)(C)C | ? | 20µM | i | i | 8.9µM | i
COc1cnc(SC(C)C)[nH]c1=O | i | i | i | i | nt | i
O=C(O)CSc1ncn[nH]1 | i | i | i | i | i[12.7 µM] | i
S=c1[nH]nc(-c2ccc(Cl)cc2)n1Cc1ccccc1 | i | ? | i | i | 1.41µM | i
Cc1ccc(N2C(=O)/C(=C\c3ccco3)SC2=S)cc1 | 56µM | i | i | i | i[12.7 µM] | 14µM
Cc1c(C(=O)NCc2ccccc2)oc2c1-c1[nH]ncc1CC2 | ? | i | i | i | ? | nt
O=[N+]([O-])c1ccc(Nc2ccccc2O)c2nonc12 | ? | 50µM | ? | nt | ? | i
O=C(NCCc1ccccc1)c1ccc(CSc2nc3ccncc3n2Cc2cccc(F)c2)cc1 | i | i | i | i | ? | nt
Cc1cc(SCC(N)=O)nc(SCC(=O)c2ccccc2)n1 | i | i | i | i | 28µM | 45µM
CSc1nc2sc3c(c2c(=O)n1C1CCCCC1)CCN(C)C3 | i | i | i | i | 50µM | i
COc1ccc(S(=O)(=O)Nc2nnc(C(C)(C)C)s2)cc1 | nt | i | i | i | 1.78µM | 17.8µM
CC(=O)c1ccc(NC(=O)Nc2sc3nc4n(c(=O)c3c2C)CCC(C)CC4)cc1 (stereo unspecified) | i | i | i | i | i | nt
COC(=O)c1c(NC(=O)c2cc(=O)c3cc(C)cc(C)c3o2)sc2c1CCC2 | i | i | i | i | i | nt
Cc1cccc(Cn2cccc2CNS(=O)(=O)c2ccccc2F)c1 | i | i | i | i | i[12.7 µM] | nt
CSCCC1NC2(C(=O)Nc3c2ccc(Cl)c3C)[C@@H]2C(=O)N(C3CCCC3)C(=O)[C@H]12 (stereo partly specified) | ? | ? | i | i | ? | i
COc1cccc(-c2cc(=O)c3cc(NC(=O)c4cccnc4)ccc3[nH]2)c1 | nt | nt | nt | i | ? | i
O=C(c1cc(-c2cccc(O)c2)on1)N1CCN(C(c2ccccc2)c2ccccc2)CC1 | i | ? | i | i | 45µM | i
COC(=O)c1sc(NC(=O)c2cccc([N+](=O)[O-])c2)c(C(N)=O)c1C | i | i | ? | i | 10µM | ?
SMILES | BAZ2B block | JMJD2A Tudor inh | HP1b chromo inh | TDP1 block | G9a inh | Sfp PPTase inh
CCN(N)C(=S)Nc1ccc(F)cc1 | i | i | i | i | ? | i
N#CCCn1c(=O)c(-c2ccccc2)nc2cnc(N3CCNCC3)nc21 | nt | nt | nt | nt | i[12.7 µM] | i
COc1cccc(Cn2c(=O)n(-c3cc(C)cc(C)c3)c(=O)c3oc4ccccc4c32)c1 | i | i | i | i | i | nt
O=C(NCc1cccs1)C(=O)NCC(c1ccco1)N1CCN(c2ccccc2)CC1 (stereo unspecified) | nt | i[11.4 µM] | i | i | ? | i
O=C(CSc1nnc(-c2ccco2)n1-c1ccccc1)N1CCOCC1 | i | i | i | i | i[12.7 µM] | i
COc1ccc2[nH]c(=O)c(CN(Cc3ccco3)Cc3nnnn3Cc3ccccc3)cc2c1 | i | i | i | i | 50µM | 56µM
Cc1[nH]n(-c2ccccc2)c(=S)c1C=NCCCN=Cc1c(C)[nH]n(-c2ccccc2)c1=S | ? | 2µM | 14.1µM | i | 1.78µM | i
COc1ccc(NC(=O)CN2C(=O)C(C)(C)c3cc(S(=O)(=O)N4CCCCC4)ccc32)cc1Cl | i | i | i | i | i | nt
COc1cc(/C=N/N2CCN(C3c4ccccc4-c4ccccc43)CC2)ccc1O | 35µM | 56µM | i | i | ? | i
CCOc1cc(/C=N/N=C(N)N)ccc1OCc1ccc(Cl)cc1 | ? | ? | i | i | ? | 20µM
C=CCn1c(N2CCN(c3ccc(OC)cc3)CC2)nc2c1c(=O)n(C)c(=O)n2C | ? | i | i | i | i | i
COc1ccc(Cl)cc1CN1CCOCC1 | i | i | i | nt | i | i
CCCCn1c(N)c(N(CCC(C)C)C(=O)c2ccccc2-n2cnnn2)c(=O)[nH]c1=O | i | i | i | i | ? | nt
CNc1nc(SC)nc(N(C)C#N)n1 | i | i | i | i | i | i
COc1ccccc1CN(Cc1cccnc1)S(=O)(=O)c1ccc(-n2cnnn2)c(OC)c1 | i | i | i | nt | i | i
Cn1c(SCc2cccc(Br)c2)nnc1-c1ccncc1 | i | i | i | i | nt | i
Nc1nc2c(nc(Sc3ccc(Cl)cc3)n2C2OC(CO)C(O)C2O)c(=O)[nH]1 (stereo unspecified) | nt | nt | nt | i | nt | i
Cc1ccc(-n2nc(C)c(C(=O)O)n2)c(C)c1 | i | i | i | i | 79µM | i
O=C(c1ccc(NS(=O)(=O)c2ccc(F)cc2)cc1)N1CCOCC1 | i | i | i | i | i[0.501 µM] | nt
CCc1ccccc1NC(=O)CNC(=O)CCNC(=O)Nc1ccccc1 | i | i | i | i | i[12.7 µM] | nt
C/C=C(\C=C\[C@@H](C)C/C=C/CC/C=C/C=C\C[C@@H](OC)/C(C)=C\C=C(C)C)CC(=O)O | nt | nt | nt | i | nt | i
O=C(CCl)c1ccc(Cc2ncc(C(F)(F)F)cc2Cl)s1 | ? | 79µM | i | i | ? | i
O=C(O)c1ccc(S(=O)(=O)Nc2ccc(O)c(Sc3nc4ccccc4s3)c2)cc1 | ? | 89µM | i | i | nt | i
O=C(COC(=O)CSc1ccc2ccccc2c1)NC1CC1 | i | i | i | i | 50.1µM | i
COc1ccc(CN(C)C(=O)Cn2cnc3c(NCc4ccccc4)ncnc32)cc1OC | nt | i | i | i | nt | nt
N#C/C(=C/c1ccc(-c2cc(C(=O)O)cc(C(=O)O)c2)o1)c1nc2ccccc2s1 | 56µM | nt | nt | nt | 11µM | 56µM
